Laboratory results reported in PMC6212790, “How bacterial xenogeneic silencer rok distinguishes foreign from self DNA in its resident genome”.
In all, about 33,000 sequences were measured (“e-score”: median about -0.037, highest 2% from about 0.34 on). This excerpt belongs to a sample that is enriched for the highest values.

Target: T1, GST-Rok (full length) (Bacillus subtilis subsp. subtilis str. …, UniProt O34857 1-191)
T1 sequence: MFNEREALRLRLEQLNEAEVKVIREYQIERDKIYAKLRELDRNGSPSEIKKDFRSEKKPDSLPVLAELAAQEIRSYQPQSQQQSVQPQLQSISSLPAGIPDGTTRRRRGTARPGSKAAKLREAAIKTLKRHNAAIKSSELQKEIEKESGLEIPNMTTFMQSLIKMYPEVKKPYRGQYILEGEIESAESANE
Experiment: protein binding microarray; Rok is a gene silencer of Bacillus subtilis; high values mean tight binding
Settings: protein: recombinant; tags: GST (pTH5325, pDEST15-Magic modified); dsDNA, one strand shown
Method in brief: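 Each has a 25-mer constant primer and a 35-mer variable part from a de Bruijn sequence of order 10, covering every non-palindromic 8-mer at least 32 times (palindromic 16). Preference for each 8-mer is given as a rank-based, unitless enrichment score (E-score). Its range runs from 0.5 (most favored) to −0.5 (most disfavored).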

Row | Sequence | binding signal
1 | AACCAGAG | -0.187 E-score
2 | ACAACTAT | 0.33 E-score
3 | GTAGTAGA | 0.33 E-score
4 | AGAAACTG | 0.12 E-score
5 | GAGATTGA | 0.0297 E-score
6 | ACACAAGC | -0.0939 E-score
7 | CGATACGA | -0.0427 E-score
8 | GTATAATA | 0.407 E-score
9 | ACATTGTA | 0.222 E-score
10 | ATGGGCCG | -0.146 E-score
11 | GTGTACAA | 0.167 E-score
12 | ACCTATGG | -0.177 E-score
13 | GCTCTCAA | -0.174 E-score
14 | AGGATGAT | -0.0933 E-score
15 | CGCATTCC | -0.192 E-score
16 | CCGATTTC | -0.187 E-score
17 | GGTATAAA | 0.383 E-score
18 | CTAGTTGC | 0.281 E-score
19 | ATATTAAA | 0.377 E-score
20 | CCGCTAGG | -0.19 E-score
21 | ATGAAATC | 0.029 E-score
22 | CTGGCAAA | -0.152 E-score
23 | AGAAAGAT | 0.0756 E-score
24 | ATTAAATG | 0.0625 E-score
25 | ACCTACCG | 0.169 E-score
26 | ACAGGTCT | -0.119 E-score

Row | Sequence | binding signal
27 | GTGCCAAA | -0.127 E-score
28 | CATATACC | 0.259 E-score
29 | CATGCCGA | 0.0242 E-score
30 | ACTCTACT | 0.27 E-score
31 | ACTAGATA | 0.402 E-score
32 | AAAATTTA | 0.293 E-score
33 | ATTCACGA | -0.0154 E-score
34 | TGGCCGAA | -0.123 E-score
35 | GAGGCATC | -0.172 E-score
36 | ACTAGATG | 0.339 E-score
37 | GGGAAATA | 0.127 E-score
38 | ATACGTAA | 0.323 E-score
39 | CTTATATC | 0.141 E-score
40 | TACCGCCA | 0.0353 E-score
41 | ATATGTTC | 0.184 E-score
42 | TATACTAA | 0.364 E-score
43 | ACACGTGC | -0.0468 E-score
44 | ATATGGAG | 0.202 E-score
45 | TAGGCTAA | -0.112 E-score
46 | GATTTCGA | 0.183 E-score
47 | ATAACACG | 0.22 E-score
48 | CATTATAA | 0.228 E-score
49 | CTACCTAA | 0.22 E-score
50 | CTATTTCC | 0.18 E-score
51 | CATCTATA | 0.199 E-score
52 | TACTAGAA | 0.375 E-score

Row | Sequence | binding signal
53 | CACAACCG | 0.019 E-score
54 | CTAATAGA | 0.0426 E-score
55 | CAACCGGC | -0.0977 E-score
56 | CTCTAGTA | 0.119 E-score
57 | GAATTTAC | 0.268 E-score
58 | AATACTCT | 0.11 E-score
59 | ATAGTTCC | 0.135 E-score
60 | ACTAAATA | 0.3 E-score
61 | CAGTAACA | 0.0586 E-score
62 | AATATTCT | 0.338 E-score
63 | GGTAGATA | 0.451 E-score
64 | AACTACAC | 0.335 E-score
65 | CTAGTTAA | 0.349 E-score
66 | ACGAGTAG | -0.0634 E-score
67 | CTTAAAAG | -0.119 E-score
68 | AATATTCC | 0.131 E-score
69 | ATCTAGTC | 0.297 E-score
70 | AGTGGCAG | -0.029 E-score
71 | AGTCAAAA | 0.108 E-score
72 | CGTGCGAG | -0.181 E-score
73 | ATATAGTC | 0.25 E-score
74 | ATACCTAG | 0.31 E-score
75 | AAGTACAG | 0.272 E-score
76 | GCTAGTTA | 0.337 E-score
77 | CTGCTATA | 0.0937 E-score
78 | CCGCACCA | -0.082 E-score

Row | Sequence | binding signal
79 | GACTAGTA | 0.365 E-score
80 | CTATCTTC | 0.11 E-score
81 | GATGAACC | -0.136 E-score
82 | TATAATAA | 0.33 E-score
83 | CTAATTTA | 0.286 E-score
84 | CGTTACTA | 0.34 E-score
85 | AGTAGCCA | -0.0245 E-score
86 | ATATATTG | 0.372 E-score
87 | CCTATCTC | 0.168 E-score
88 | CCACTGAA | -0.106 E-score
89 | CGCTAGTA | 0.31 E-score
90 | AATTGTAG | 0.28 E-score
91 | AACTTATC | 0.134 E-score
92 | GAAATGCA | -0.095 E-score
93 | TCGGTAGA | 0.231 E-score
94 | ACATCTAG | 0.325 E-score
95 | GAAACCGA | -0.119 E-score
96 | CCTTTCTA | 0.158 E-score
97 | GCGACTGA | 0.0748 E-score
98 | CCTAGAAA | 0.0461 E-score
99 | AACTATTA | 0.431 E-score
100 | CGATATTC | 0.194 E-score
101 | CCTTACCG | 0.0725 E-score
102 | ATCGAAAT | 0.357 E-score
103 | ACCAAGGT | -0.0988 E-score
104 | GCTTCAAC | 0.127 E-score

Row | Sequence | binding signal
105 | CACTTTTC | 0.0315 E-score
106 | CTAATTTC | 0.162 E-score
107 | AATATGCA | 0.304 E-score
108 | CTTCTATC | 0.265 E-score
109 | GCCGTTAA | -0.0418 E-score
110 | CTATATAA | 0.345 E-score
111 | AAATTATA | 0.413 E-score
112 | GAATAGGC | -0.173 E-score
113 | GGCTTTAC | 0.00573 E-score
114 | AAAACCTA | 0.255 E-score
115 | GCTAGATA | 0.342 E-score
116 | CATTTCGA | -0.0105 E-score
117 | ACATATAG | 0.193 E-score
118 | AATCTCCG | 0.0469 E-score
119 | AGATTCGG | 0.0606 E-score
120 | CGATAGAC | 0.0161 E-score
121 | ACGTATCA | 0.0936 E-score
122 | AGTAGTTG | 0.388 E-score
123 | AGCTAGTA | 0.373 E-score
124 | ATGTAAAT | 0.376 E-score
125 | AGTAGTAT | 0.405 E-score
126 | GGCTAGAA | -0.0986 E-score
127 | ATAACTAT | 0.407 E-score
128 | ATAATTTG | 0.284 E-score
129 | CCTCGGTA | 0.0273 E-score
130 | CAATAATA | 0.352 E-score

Row | Sequence | binding signal
131 | CGAGGTCC | -0.0704 E-score
132 | TATGGGCA | -0.0796 E-score
133 | GTTATATA | 0.296 E-score
134 | ACGCAGTA | 0.125 E-score
135 | GCTGCTGA | -0.177 E-score
136 | AATAGATC | 0.14 E-score
137 | ATGTCCGG | -0.00967 E-score
138 | CATGGTAC | 0.13 E-score
139 | CAGGTGCA | -0.198 E-score
140 | AATTTTAC | 0.355 E-score
141 | AATCTATA | 0.384 E-score
142 | AATGTAGA | 0.389 E-score
143 | ATTACCTC | 0.167 E-score
144 | CTGTATAA | 0.265 E-score
145 | CATTGACA | 0.0572 E-score
146 | ATTATTTA | 0.406 E-score
147 | ATGGTAGA | 0.444 E-score
148 | TATACAGA | 0.342 E-score
149 | GCTACTAA | 0.199 E-score
150 | CTTACGTA | 0.179 E-score
151 | ACCTAGAC | 0.0548 E-score
152 | ATGCATTG | 0.0725 E-score
153 | ACATTAAA | 0.108 E-score
154 | GCCTACTA | 0.0988 E-score
155 | CAAACTAA | 0.378 E-score
156 | GTAGAAAC | 0.427 E-score

Row | Sequence | binding signal
157 | ACTTACTA | 0.306 E-score
158 | TATAAATA | 0.397 E-score
159 | AGACTAGA | 0.173 E-score
160 | GTACGATA | 0.252 E-score
161 | AATCTAAT | 0.263 E-score
162 | TGCCAGCA | 0.156 E-score
163 | GTTGTATA | 0.348 E-score
164 | AATAGAAC | 0.0621 E-score
165 | TAAAACGA | 0.111 E-score
166 | CTTCTACC | 0.327 E-score
167 | TCAAGTAA | 0.154 E-score
168 | CGTGAACA | 0.0255 E-score
169 | CATACTAC | 0.376 E-score
170 | AAAACTAT | 0.433 E-score
171 | ACAATAAC | 0.214 E-score
172 | AATAATGC | 0.352 E-score
173 | ACATTAAT | 0.245 E-score
174 | CATACATG | 0.143 E-score
175 | ATAATAAA | 0.297 E-score
176 | ACTCGGTA | 0.363 E-score
177 | AGTAATTG | 0.29 E-score
